A short description of assay [1]: Nuclear factor erythroid 2-related factor 2/antioxidant responsive element (Nrf2/ARE) small molecule agonists: qHTS cell viability counter screen in human keratinocytes (AID 1919968; active means well fitted curve in the direction sought with a large enough effect in the repeat runs; an effect the other way counts as inactive or inconclusive; further: nearly all actives have a fitted effect of over 55% in size; further: potency means the concentration at half of the fitted maximal effect). The method in brief:
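Seed 1,500 KeratinoSens cells per well, then incubate 5 h at 37 C/5% CO2. Add compounds in DMSO and incubate 23 h. Add CellTiter-Fluor, wait 1 h and read fluorescence.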
For orientation: In qHTS, concentration-response curves come from the screen itself.

Assay [2] can be described thus: Nuclear factor erythroid 2-related factor 2/antioxidant responsive element (Nrf2/ARE) small molecule agonists: luciferase reporter gene qHTS assay in human keratinocytes (AID 1919969; further: nearly all actives have a fitted effect of over 35% in size; further: potency means the concentration at half of the fitted maximal effect). (A reporter such as luciferase makes a cellular process visible.)
For assay [3], the target named is Gonadotropin-releasing hormone receptor (Homo sapiens) (UniProt P30968). Kind of assay: Human gonadotropin-releasing hormone receptor (GnRHR) small molecule agonists, calcium flux assay in GnRHR-HEK293 cells (AID 1920063). Further: nearly all actives have a fitted effect of over 35% in size. In a few lines: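 Cells: HEK293 stably expressing human GnRHR. Steps: overnight (18 h) culture, 1 h calcium dye loading at 37 C, compound addition, kinetic fluorescence read at 480/540 nm. Each compound tested at 15 concentrations in triplicate.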

Assay [4] has as its target KiSS-1 receptor (Homo sapiens) (UniProt Q969F8). Kind of assay: Human kisspeptin (KISS1R) small molecule agonists, calcium flux assay in KISS1R-HEK293 cells (AID 1920064; active means well fitted curve in the direction sought with a large enough effect in the repeat runs; an effect the other way counts as inactive or inconclusive). In a few lines: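 Cells plated and incubated 18 h; dye added, 1 h at 37 C; compounds in DMSO pinned in; signal read at 480/540 nm every second for 3 min. Each compound tested at 15 concentrations in triplicate.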
(In general: Calcium assays in cells follow changes in intracellular calcium, usually with a dye or a luminescent sensor.)

Assay [5] can be described thus: G protein-coupled receptor (GPCR) small molecule agonists, calcium flux assay: HEK293 wild type cell line counter screen (AID 1920065). In a few lines: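 Counter-screen of the Tox21 10K library for non-specific calcium release: dye-loaded cells received compounds in DMSO and were monitored by kinetic fluorescence (480/540 nm, 3 min). Fifteen concentrations, run in triplicate.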

Assay [6] can be described thus: p53 small molecule agonists, cell-based qHTS assay with human liver microsomes (AID 1963577).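 Further: p53 response element beta-lactamase reporter cells with liver microsomes plus NADPH.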 In a few lines:
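In this qHTS, p53 response-element beta-lactamase cells receive test compound together with a microsome/NADPH activating system (0.5 mg/mL final each) and are incubated 16 h at 37 C before LiveBLAzer fluorescence detection.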

Assay [7] can be described thus: p53 small molecule agonists, cell-based qHTS assay with rat liver microsomes (AID 1963578). In a few lines: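 Agonist mode in p53RE-bla reporter cells, with compounds co-incubated 16 h at 37 C alongside 0.5 mg/mL rat liver microsomes and 0.5 mg/mL NADPH (final), followed by a 2 h LiveBLAzer detection step.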
A short description of assay [8]: p53 small molecule agonists, cell-based qHTS assay with human liver microsomes: qHTS cell viability counter screen (AID 1963579). Further: nearly all actives have a fitted effect of over 45% in size. Further: potency means the concentration at half of the fitted maximal effect. In a few lines: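 Metabolically activated exposure: compounds, human liver microsomes and NADPH (0.5 mg/mL final apiece) were added to p53RE-bla cells seeded 5 h earlier, left 16 h at 37 C, and then assessed for viability by CellTiter-Glo luminescence.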

Assay [9] can be described thus: p53 small molecule agonists, cell-based qHTS assay with rat liver microsomes: qHTS cell viability counter screen (AID 1963580). Further: nearly all actives have a fitted effect of over 45% in size. Further: potency means the concentration at half of the fitted maximal effect. The method in brief: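 Viability is assessed in parallel with the p53 reporter read: HCT-116 p53RE-bla cells receive compounds plus rat microsomes and NADPH (0.5 mg/mL final apiece), incubate 16 h at 37 C, and then CellTiter-Glo luminescence is recorded.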

Assay [10] in a line: p53 small molecule agonists, cell-based qHTS assay: qHTS cell viability counter screen (AID 1963581). Further: nearly all actives have a fitted effect of over 45% in size. Further: potency means the concentration at half of the fitted maximal effect. In a few lines:
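Cells: HCT-116 with p53 response element-driven beta-lactamase. Treatment: 16 h, 37 C, compounds in DMSO. Read: CellTiter-Glo luminescence after 30 min RT.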

Assay [11] deals with 5-hydroxytryptamine receptor 2A (Homo sapiens) (UniProt P28223). Kind of assay: 5-hydroxytryptamine receptor 2A (HTR2A) small molecule agonists, cell-based qHTS assay (AID 1963587). Further: nearly all actives have a fitted effect of over 30% in size. Further: potency means the concentration at half of the fitted maximal effect. The method in brief:
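CHO cells stably expressing human HTR2A, plated 18 h, loaded with calcium dye 1 h at 37 C. Agonist mode: compounds added and intracellular calcium fluorescence recorded kinetically for 2 min at 1 sec intervals.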

Assay [12] concerns the target Muscarinic acetylcholine receptor M1 (Homo sapiens) (UniProt P11229). Kind of assay: Cholinergic receptor muscarinic 1 (CHRM1) small molecule antagonists, cell-based qHTS assay (AID 1963588). Further: nearly all actives have a fitted effect of over 40% in size. The method in brief: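 CHRM1-CHO calcium-flux assay, antagonist mode. Cells were seeded 18 h, dye-loaded 1 h at 37 C and given compound for 5 min at RT, then acetylcholine was added at 50nM. FDSS fluorescence was read 3 min; 15 concentrations, three runs.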

Assay [13] shares this target. Put plainly: Cholinergic receptor muscarinic 1 (CHRM1) small molecule agonists, cell-based qHTS assay (AID 1963589). Further: nearly all actives have a fitted effect of over 35% in size. The method in brief:
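Agonist-mode qHTS in CHO cells stably carrying human muscarinic M1. Intracellular calcium is tracked by fluorescence every second after compound transfer; each compound runs at 15 concentrations in three independent runs.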

Assay [14] addresses Beta-2 adrenergic receptor (Homo sapiens) (UniProt P07550). Put plainly: Adrenergic beta2 receptor (ADRB2) small molecule antagonists, cell-based qHTS assay (AID 1963592). Further: series mostly up to about 92 µM; nearly all actives have a fitted effect of over 50% in size. In a few lines: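 Cells (CHO, stable ADRB2 overexpression) incubated 18-20hr at 37C; compounds added from DMSO; agonist mix (1nM isoproterenol, 100uM IBMX, 25uM Ro-20-1724) added; 0.5hr RT; d2-cAMP and anti-cAMP-cryptate added; 1hr RT; 665/615 nm read.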

Assay [15] deals with D(2) dopamine receptor (Homo sapiens) (UniProt P14416). Put plainly: Dopamine D2 receptor (DRD2) small molecule agonists, cell-based qHTS assay (AID 1963594). Further: nearly all actives have a fitted effect of over 35% in size. The method in brief:
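HEK293 cells stably expressing human DRD2, pre-treated with PDE inhibitor Ro20-1724 (0.1 mM final) and compound 10 min at room temperature, then stimulated with NKH477 (200nM […]) for 30 min. cAMP read by HTRF (665/620 nm).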

Assay [16] shares this target. Put plainly: Dopamine D2 receptor (DRD2) small molecule antagonists, cell-based qHTS assay (AID 1963595; active means well fitted inhibition curve with a large enough effect in the signal ratio in the repeat runs, with a control signal flat; the % refers to the signal ratio; further: potency means the concentration at half of the fitted maximal effect). In a few lines:
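DRD2-HEK293; 0.1 mM Ro20-1724; cpd 10 min RT; NKH477 200 nM + quinpirole 12 nM, 30 min RT; HTRF cAMP (cAMP-d2/anti-cAMP cryptate), 665/620 nm ratio after 1 h.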

Assay [17] is described as follows: cAMP Responsive Elements (CRE) small molecule agonists, cell-based qHTS assay (AID 1963590). The method in brief:
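Agonist mode qHTS in CRE-bla HEK 293T cells: compounds dosed from DMSO for 3 h at 37 C/5% CO2, followed by LiveBLAzer B/G FRET substrate for 2 h at room temperature.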

Assay [18] in a line: cAMP Responsive Elements (CRE) small molecule antagonists, cell-based qHTS assay (AID 1963591; active means well fitted inhibition curve with a large enough effect in the signal ratio in the repeat runs, not every such curve was filed as active; the % refers to the signal ratio). The method in brief: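 Antagonist mode: test compounds are co-incubated with the adenylyl cyclase activator NKH477 (0.25 uM final) on CRE-bla HEK293T cells for 3 h at 37 °C, followed by LiveBLAzer substrate loading.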
For assay [19], the target named is Beta-2 adrenergic receptor (Homo sapiens) (UniProt P07550). Put plainly: Adrenergic beta2 receptor (ADRB2) small molecule agonists, cell-based qHTS assay (AID 1963593).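 Further: CHO cells stably overexpressing human ADRB2.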 The method in brief:
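CHO cells stably over-expressing ADRB2 were plated overnight at 37C, then dosed with compounds plus a stimulation mix containing 100uM IBMX and 25uM Ro-20-1724 for 0.5hr at room temperature. cAMP was measured by HTRF competition, 1hr.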

Results filed as inconclusive are left out. Active and inactive are the calls of the source. Unless noted, the call rests on the fitted dose curve.

Chain of KiSS-1 receptor (Homo sapiens) (Q969F8 whole entry, looked up): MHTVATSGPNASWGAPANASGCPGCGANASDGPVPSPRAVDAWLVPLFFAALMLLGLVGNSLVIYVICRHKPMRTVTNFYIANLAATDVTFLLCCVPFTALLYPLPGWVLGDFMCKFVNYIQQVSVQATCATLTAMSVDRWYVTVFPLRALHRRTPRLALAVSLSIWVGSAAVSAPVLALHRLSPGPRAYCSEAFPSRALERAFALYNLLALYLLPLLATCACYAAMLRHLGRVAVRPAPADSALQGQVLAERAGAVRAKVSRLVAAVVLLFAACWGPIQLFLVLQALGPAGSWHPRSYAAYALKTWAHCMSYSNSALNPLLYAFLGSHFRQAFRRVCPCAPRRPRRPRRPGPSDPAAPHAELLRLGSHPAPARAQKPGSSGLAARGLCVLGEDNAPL
Chain of D(2) dopamine receptor (Homo sapiens) (P14416 whole entry, looked up): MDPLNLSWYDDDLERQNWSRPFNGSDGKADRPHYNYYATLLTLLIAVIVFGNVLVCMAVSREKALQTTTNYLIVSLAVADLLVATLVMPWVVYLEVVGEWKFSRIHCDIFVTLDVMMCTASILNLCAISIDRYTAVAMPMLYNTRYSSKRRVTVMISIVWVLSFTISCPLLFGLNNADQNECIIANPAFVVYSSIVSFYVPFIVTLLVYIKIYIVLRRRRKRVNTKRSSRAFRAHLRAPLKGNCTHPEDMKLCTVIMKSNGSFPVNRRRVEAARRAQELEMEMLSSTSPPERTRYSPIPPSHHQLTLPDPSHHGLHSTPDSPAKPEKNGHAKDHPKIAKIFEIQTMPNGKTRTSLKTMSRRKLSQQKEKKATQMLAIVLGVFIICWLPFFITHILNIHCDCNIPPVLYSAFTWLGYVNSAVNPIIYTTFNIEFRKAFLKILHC
Chain of Beta-2 adrenergic receptor (Homo sapiens) (P07550 whole entry, looked up): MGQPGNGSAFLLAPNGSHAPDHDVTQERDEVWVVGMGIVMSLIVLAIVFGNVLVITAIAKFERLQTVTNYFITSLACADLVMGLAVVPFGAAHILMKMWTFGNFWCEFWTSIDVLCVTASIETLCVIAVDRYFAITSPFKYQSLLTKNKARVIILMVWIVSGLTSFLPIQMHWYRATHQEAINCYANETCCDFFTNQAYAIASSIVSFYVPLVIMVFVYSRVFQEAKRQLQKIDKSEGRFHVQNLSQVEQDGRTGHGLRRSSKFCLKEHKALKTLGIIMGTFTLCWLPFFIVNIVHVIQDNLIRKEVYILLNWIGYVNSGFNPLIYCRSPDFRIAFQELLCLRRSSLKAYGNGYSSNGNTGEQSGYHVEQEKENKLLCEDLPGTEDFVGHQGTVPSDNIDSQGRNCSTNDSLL
Chain of 5-hydroxytryptamine receptor 2A (Homo sapiens) (P28223 whole entry, looked up): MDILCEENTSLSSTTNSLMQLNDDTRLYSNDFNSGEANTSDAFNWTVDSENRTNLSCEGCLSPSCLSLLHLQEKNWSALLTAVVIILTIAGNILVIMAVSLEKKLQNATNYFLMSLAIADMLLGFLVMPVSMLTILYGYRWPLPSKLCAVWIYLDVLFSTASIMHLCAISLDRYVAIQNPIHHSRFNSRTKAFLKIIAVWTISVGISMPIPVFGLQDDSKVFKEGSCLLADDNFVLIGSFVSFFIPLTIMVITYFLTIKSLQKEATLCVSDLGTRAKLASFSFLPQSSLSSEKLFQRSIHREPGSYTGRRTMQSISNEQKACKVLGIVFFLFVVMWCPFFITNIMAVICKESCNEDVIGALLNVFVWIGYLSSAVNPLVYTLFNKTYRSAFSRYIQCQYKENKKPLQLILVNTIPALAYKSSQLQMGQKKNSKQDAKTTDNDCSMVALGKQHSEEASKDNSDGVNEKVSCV
Chain of Gonadotropin-releasing hormone receptor (Homo sapiens) (P30968 whole entry, looked up): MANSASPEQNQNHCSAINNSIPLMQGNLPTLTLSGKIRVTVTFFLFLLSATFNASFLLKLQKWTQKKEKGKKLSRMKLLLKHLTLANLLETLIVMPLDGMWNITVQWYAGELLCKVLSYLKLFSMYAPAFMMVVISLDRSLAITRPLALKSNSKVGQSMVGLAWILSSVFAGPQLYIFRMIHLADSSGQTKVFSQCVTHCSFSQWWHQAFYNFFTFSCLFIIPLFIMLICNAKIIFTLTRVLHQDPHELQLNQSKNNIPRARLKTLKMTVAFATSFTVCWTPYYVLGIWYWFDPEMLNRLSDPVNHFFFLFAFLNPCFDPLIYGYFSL
Chain of Muscarinic acetylcholine receptor M1 (Homo sapiens) (P11229 whole entry, looked up): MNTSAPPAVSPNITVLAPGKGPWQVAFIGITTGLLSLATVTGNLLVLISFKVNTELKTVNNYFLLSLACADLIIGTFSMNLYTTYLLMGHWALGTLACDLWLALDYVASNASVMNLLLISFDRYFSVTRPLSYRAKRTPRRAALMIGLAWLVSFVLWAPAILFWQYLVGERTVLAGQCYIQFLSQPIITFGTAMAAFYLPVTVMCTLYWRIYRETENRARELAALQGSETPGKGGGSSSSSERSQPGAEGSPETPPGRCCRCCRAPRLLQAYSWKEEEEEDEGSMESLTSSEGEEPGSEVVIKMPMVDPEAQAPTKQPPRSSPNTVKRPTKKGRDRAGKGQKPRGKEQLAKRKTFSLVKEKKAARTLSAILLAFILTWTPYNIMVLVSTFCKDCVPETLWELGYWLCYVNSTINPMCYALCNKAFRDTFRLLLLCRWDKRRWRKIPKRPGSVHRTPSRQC

Turning to `CCCCCCCC[P+](CCCCCCCC)(CCCCCCCC)CCCCCCCC`, the Potency in assay [1] is 4.83 µM (active); in assay [8], 8.09 µM (active); in assay [9] it was 20.3 µM (active); in assay [10], 2.56 µM (active); in [11] it was 24.4 µM (active); in assay [16], 13.6 µM (active). Also, the Potency result in [2], in assay [3], in assay [6], in [7], in assay [12] and in assay [13] was “inactive” each time. Besides, the Potency entry in [14] and in [15] was “inactive” each time. For the same molecule, the outcome in assay [4] and in [5] was inactive.
As to `C/C(=N\[Si](C)(C)C)O[Si](C)(C)C`, the Potency entry in assay [1], in assay [2], in [3], in assay [6], in assay [7] and in assay [8] was “inactive” each time. Also, the Potency entry in assay [9], in [10], in [11], in assay [12], in [13] and in [17] was “inactive” in each case. Besides, the Potency entry in assay [18], in [14], in assay [15] and in [16] was “inactive” in each case. The result in assay [4] and in assay [5] was inactive.
Consider `CCCCCCC1CCCC(=O)O1` (stereo unspecified), for which the Potency entry in assay [1], in assay [2], in assay [3], in [6], in assay [7] and in assay [8] was “inactive” in each case. Besides, the Potency entry in assay [9], in assay [10], in assay [11], in assay [12], in [13] and in assay [14] was “inactive” in each case. In addition, the Potency result in assay [15] and in [16] was “inactive” each time. Also, the result in assay [4] and in [5] was inactive.
As to `CO[C@@H]1[C@H](OC(=O)/C=C/C=C/C=C/C=C/C(=O)O)CC[C@]2(CO2)[C@H]1[C@@]1(C)O[C@@H]1CC=C(C)C`, the Potency entry in [1], in assay [3], in assay [6], in assay [7], in [8] and in assay [9] was “inactive” throughout. In addition, the Potency entry in assay [10], in [11], in [12], in [13], in [17] and in assay [14] was “inactive” in each case. For the same molecule, the Potency result in assay [19] and in assay [16] was “inactive” throughout. For the same molecule, in assay [2], the Potency is 61.1 µM (active). Also, the result in assay [4] and in [5] was inactive.
In the case of `C[Si](NC1CCCCC1)(NC1CCCCC1)NC1CCCCC1`, the Potency entry in assay [1], in [2], in [3], in [6], in assay [7] and in assay [8] was “inactive” throughout. Also, the Potency entry in [9], in [10], in assay [11], in [12], in [13] and in [14] was “inactive” each time. In addition, the Potency result in [19], in assay [15] and in [16] was “inactive” in each case. In addition, the outcome in assay [4] and in assay [5] was inactive.
Turning to `CC1(C)[C@H]2CC[C@]1(C)C(=O)C2`, the Potency entry in [1], in assay [3], in assay [6], in assay [7], in assay [8] and in assay [9] was “inactive” throughout. The Potency result in assay [10], in assay [18], in assay [19] and in [16] was “inactive” in each case. In addition, the Potency in [2] was 68.6 µM (active). Also, the result in assay [4] and in [5] was inactive.
Consider `[O-][n+]1cccc(/C(Cl)=N/OC[C@@H](O)CN2CCCCC2)c1`, for which the Potency result in assay [1], in assay [2], in assay [3], in assay [6], in [7] and in assay [8] was “inactive” in each case. Moreover, the Potency entry in assay [9], in assay [10], in assay [11], in assay [13], in [17] and in assay [18] was “inactive” throughout. The Potency result in assay [14], in assay [15] and in assay [16] was “inactive” in each case. Besides, the result in [4] and in assay [5] was inactive.
Take `O=C(O)c1cc(-c2ccc(F)cc2F)ccc1O`: the Potency entry in assay [1], in [2], in [3], in [6], in [7] and in [8] was “inactive” throughout. Moreover, the Potency entry in assay [9], in [10], in assay [14], in [15] and in [16] was “inactive” throughout. In addition, the outcome in [4] and in [5] was inactive.
Turning to `Nc1nc2c(ncn2CCC(CO)CO)c(=O)[nH]1`, the Potency result in [1], in assay [2], in [3], in [6], in [7] and in assay [8] was “inactive” in each case. Further, the Potency entry in [9], in [10], in assay [17], in [14], in assay [19] and in [16] was “inactive” throughout. Moreover, the outcome in assay [4] and in assay [5] was inactive.

The values are drawn from PubChem BioAssay (Tox21).
